Records with an inconclusive call do not appear. Activity calls are given as the source filed them. Calls follow the shape of the dose curve; as a rule, active = well fitted inhibition curve with a large enough effect; inconclusive = small, poorly fitted or top-dose-only effect; inactive = flat fitted curve, though single readings scatter.
Biological target: Calcium and integrin-binding protein 1 (Homo sapiens) (UniProt Q99828)
Test: Primary qHTS for Identification of Calcium Integrin Binding Protein 1 (CIB1) Competitor (AID 1508620);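 also: GST tagged CIB1 binding a fluorescein labelled alphaIIb integrin peptide tracer; top concentration of the series differs between compounds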
Conditions: CIB1-GST / FITC-alphaIIb peptide fluorescence polarization; series mostly up to 114 µM; activity change, negative = inhibition: at the top concentration
Procedure, shortened: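 CIB1-GST (1 uM final) and compound incubated 15 min at room temperature before adding FITC-alphaIIb peptide tracer (100 nM final). Competition for binding read by fluorescence polarization (ex 480, em 540) after another 15 min at room temperature.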
% is scaled to controls: 0 for no effect and ±100 for the full control effect.

Calcium and integrin-binding protein 1 (Homo sapiens), sequence (Q99828 whole entry, looked up): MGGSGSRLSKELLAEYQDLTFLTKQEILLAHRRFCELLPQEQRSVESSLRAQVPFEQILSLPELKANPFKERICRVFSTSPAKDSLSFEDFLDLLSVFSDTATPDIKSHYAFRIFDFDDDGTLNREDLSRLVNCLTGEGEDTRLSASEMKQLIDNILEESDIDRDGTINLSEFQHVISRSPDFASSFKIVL

| Structure (SMILES) | activity change, negative = inhibition | Potency |
| --- | --- | --- |
| Cc1cc(-c2nnc3n2CCCCC3)c(C)n1-c1ccc(C(F)(F)F)cc1 | 2.74% (inactive) |  |
| Cc1ccc(OCCn2c(CCNC(=O)CCc3ccccc3Br)nc3ccccc32)cc1 | 17.1% (inactive) |  |
| FC(F)(F)c1ccccc1-c1nccc(NCc2ccc(-c3cccnc3)cc2)n1 | 1.01% (inactive) |  |
| NC(=O)C1CCN(c2nc(-c3ccc(C(F)(F)F)cc3)cs2)CC1 | -3.48% (inactive) |  |
| CC(=O)Nc1ccc(-c2csc(N3CCC(C(N)=O)CC3)n2)cc1 | -2.3% (inactive) |  |
| Cc1ccc(CNc2ncc(N3CCCCC3)cn2)cc1 | -3.02% (inactive) |  |
| NC(=O)C1CCN(c2nc(-c3cccc(N)c3)cs2)CC1 | 2.57% (inactive) |  |
| O=C(Cc1ccccc1)Nc1ncnc2c1C(c1ccccc1)c1c(ccc3ccccc13)O2 (stereo not drawn) | 7.96% (inactive) |  |
| O=C1Cc2cc(S(=O)(=O)N3CCN(c4ccc(O)cc4)CC3)ccc2N1 | -20.4% (inactive) |  |
| CN(C)c1cccc(-c2cc(N3CCC(C(N)=O)CC3)ncn2)c1 | 0.727% (inactive) |  |
| COc1ccccc1NS(=O)(=O)c1cc(NC(=O)c2ccccc2)ccc1N1CCCC1 | -2.78% (inactive) |  |
| c1csc(CCNc2ncnc3ccc(-c4ccc5c(c4)OCO5)cc23)c1 | 27.3% (inactive) |  |
| Cn1cccc1CN=C1NC2=C(C(=O)CCC2)C(c2[nH]ncc2Cl)N1 (stereo not drawn) | -1.84% (inactive) |  |
| COc1ccc(C2Nc3ccccc3C(=O)N2Cc2cccc(C(F)(F)F)c2)cc1COc1ccc(NC(C)=O)cc1 (stereo not drawn) | 3.71% (inactive) |  |
| Cc1cc(C)nc(NC(=S)N2CCN(c3cnccn3)CC2)c1 |  | inactive |
| COc1ccc(NC(=O)c2cccnc2)cc1S(=O)(=O)Nc1ccc(Br)cc1 | -0.452% (inactive) |  |
| COc1cc(O)c(C(CC(=O)N2CCC(Cc3ccccc3)CC2)c2ccc(OC)c(OC)c2)c(OC)c1 (stereo not drawn) | 4.43% [at 228 µM] (inactive) |  |
| COc1ccc(Nc2nc(-c3ccncc3)nc3ccccc23)cc1F | 0.902% (inactive) |  |
| CC(=O)Nc1sc2cnccc2c1-c1nc2ccccc2s1 | 5.19% (inactive) |  |
| Fc1ccc(-c2c(P(=S)(c3ccccc3)c3ccccc3)n3ccccc3[n+]2C/C=C/c2ccccc2)cc1 | -9.61% (inactive) |  |
| O=C(Nc1ccc(Cl)c(Cl)c1)Nc1nc(-c2ccncc2)cs1 | -5.61% (inactive) |  |
| CCc1ccc2oc(=O)cc(CN3CCN(c4ccccc4F)CC3)c2c1 | 1.55% (inactive) |  |
| O=C(O)c1ccc2c(c1)C(=O)N([C@]1(C(=O)O)CC1c1ccccc1)C2=O (stereo partly drawn) | 6.55% (inactive) |  |

— PubChem BioAssay (NCATS)
